In the library only some 7.9% were active in any assay of this set; here they are far more common.
MCF10A rerep: induces DNA re-replication in MCF 10a normal breast cells; 350,000 tested, 2.9% active; Potency, µM (top dose mostly 46.1 µM), for inactives: top-dose activity, positive = re-replication, actives largely listed as activators; MCF 10A DNA re-replication, Hoechst nuclear intensity, 48 h; note: % of control where 0% means no effect; nearly all actives have a fitted effect of over 50% in size
SW480 rereplic: inducers of DNA re-replication in SW480 colon cancer cells | SW480 DNA re-replication, Hoechst DNA content imaging, 48 h | Potency, µM (series often up to 46.1 µM), for inactives: at the top dose re-replication activation, most hits filed as activators | 340,000 tested, 1.8% active | AID 624297; note: % of control where 0% means no effect; nearly all actives have a fitted effect of over 55% in size
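Cells (250 per well) received 23 nL compound or DMSO by pin tool and were kept 48 hr at 37 C, 5% CO2. Nuclei were then stained with Hoechst for 40 min and scanned for DNA content.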
HT1080 IDH1KD tx: toxicity to HT-1080 IDH1 knockdown cells (counter line). HT-1080 IDH1 knockdown viability, ATP luminescence, 48 h. Potency, µM (top dose mostly 46.1 µM), inactives show top-dose activity, negative = toxicity, most hits filed as cytotoxic. 360,000 tested, 2% active;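 note: 0% = DMSO wells and -100% = cell-free medium wells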
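Cytotoxicity counter-line: IDH1KD HT-1080, 48 h, CellTiter-Glo. Curves classed by r2, magnitude and activity.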
KB-3-1 cytotox: KB-3-1 parental cell cytotoxicity; KB-3-1 viability, CellTiter-Glo ATP luminescence, 72 h; Potency, µM (doses to about 46.1 µM), hits mostly cytotoxic; 400,000 tested, 1.4% active; note: % is set by controls: 0 for no effect and ±100 for the full control effect; nearly all actives have a fitted effect of over 60% in size
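Viability of parental KB-3-1 cells, measured by CellTiter-Glo luminescence, followed a 72 h incubation at 37 °C with pinned compounds in phenol-red-free DMEM containing 10% FBS.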
KB-V1 cytotox: kills drug-selected multidrug resistant KB-V1 cells; KB-V1 MDR cells viability, CellTiter-Glo, 72 h; Potency, µM (doses to about 46.1 µM), hits mostly cytotoxic; 400,000 tested, 3.4% active; AID 1347076; note: % is set by controls: 0 for no effect and ±100 for the full control effect; nearly all actives have a fitted effect of over 60% in size
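Cells of the MDR subline KB-V1 are plated, dosed with compound at multiple concentrations, and incubated 72 h at 37 degrees C; CellTiter-Glo is then added and luminescence read after 10 min.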
HT1080NT lethal: kills 2HG-producing HT-1080-NT fibrosarcoma cells; HT-1080-NT fibrosarcoma viability, CellTiter-Glo ATP luminescence, 48 h; Potency, µM (top dose mostly 46.1 µM), for the others: at the highest dose activity, negative = less viability, usual class: cytotoxic; 360,000 tested, 1.6% active;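 note: NT is the 2HG producing partner of a matched IDH1 knockdown line; 0% = DMSO-treated cells and -100% = media-only wells without cells; nearly all actives have a fitted effect of over 55% in size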
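HT-1080-NT fibrosarcoma cells (2HG-overproducing), 750 cells/well in RPMI with 5% FBS, dosed after 2 h and incubated 48 h at 37C. CellTiter-Glo luminescence normalized to DMSO and no-cell wells; concentration-response curves fitted and classed.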
Numbers without * were called inactive; i = inactive; u = inconclusive; x = not tested or not shown; ! = not confirmed by another sample; [ ] = remark or other dose. Calls come from the whole dose curve; as a rule, active = well fitted curve in the direction sought with a large enough effect; inconclusive = small, poorly fitted or top-dose-only effect, or another doubt; inactive = no such curve, though single readings can be large; an effect the other way counts as inactive or inconclusive. Potency is the fitted concentration of half-maximal effect.

SMILES | MCF10A rerep | SW480 rereplic | HT1080 IDH1KD tx | KB-3-1 cytotox | KB-V1 cytotox | HT1080NT lethal
C=CCN1C(=O)C(C)(C)N(C(C)=O)c2ccccc21 | u | u | -0.8% | i | i | 3.6%
Cc1ccc(CSc2nnc(SCC(=O)N/N=C/c3c(C)nn(-c4ccccc4)c3C)s2)cc1 | -1.5% | 4.1% | -8.0% | i | i | -8.3%
COc1ccc2cc(-c3ccn[nH]3)ccc2c1 | 12.7% | 0.7% | -10.5% | 7.31µM* | u | -11.4%
CC(C)(C)/C(O)=C(/C#N)c1nc2ccccc2[nH]1 | u | 15.0% | -18.3% | i | u | -18.6%
Cc1cc(C)cc(NS(=O)(=O)c2ccc3c(c2)c(=O)n(C)c(=O)n3C)c1 | -3.3% | -6.2% | 3.16µM* | 8.2µM* | u | 6.31µM*
CCN1CCN(C(c2ccccc2Cl)c2c(O)cc(C)n(CCOC)c2=O)CC1 (stereo not given) | x | x | x | i | i | x
O=C(/C=C/c1ccc2c(c1)OCO2)NCCS(=O)(=O)N1CCN(c2ccc(F)cc2)CC1 | 17.1% | -8.5% | u | u | u | -29.8%
Cc1cccc(NC(=O)CN(C)C(=O)C2CCCC2)c1C | -5.9% | -6.4% | -4.7% | i | i | -8.1%[9.24 µM]
CN(c1ccc([N+](=O)[O-])cc1C(=O)Nc1ccccc1)C1CCCCC1 | -0.8% | 8.9% | u | i | 13µM* | -23.7%
CCCCCCCCCC[Si](C)(C)CCC(=O)N[C@@H](Cc1ccc(C)cc1)c1ccccc1 | x | x | x | i | i | x
CC(C(=O)N(C)C1CCS(=O)(=O)C1)N1C(=O)/C(=C/c2ccc(F)cc2)SC1=S (stereo not given) | 20.9% | u | -21.5% | i | i | -9.3%
COc1cccc(C2=NOC(C(=O)Nc3cc(C)nn3-c3ccccc3)C2)c1OC (stereo not given) | 3.0% | 16.4% | -28.1% | u | u | u
Cc1sc2ncnc(SCc3ccco3)c2c1C | 14.6µM* | -3.5% | -6.0% | i | i | -0.1%
COc1ccc(NC(=O)CSc2nc(C3CC3)nc3ccccc23)cc1 | u | 13µM* | u | u | u | u
COc1ccc[n+](CC(=O)c2ccc(F)cc2)c1 | x | x | x | u | i | x
CC(Oc1cc(-c2ccccc2)cc2ccccc12)C(=O)N1CCOCC1 (stereo not given) | 15.5% | 5.7% | -2.6% | u | 6.51µM* | -0.6%
O=C(COc1ccc(Cl)cc1)N(Cc1ccccc1)c1ccccn1 | u | 3.2% | -13.5% | i | i | -5.4%
Cn1ncc2c(N3CCC(Cc4ccccc4)CC3)ncnc21 | -10.0% | 3.2% | u | u | 4.61µM* | -25.0%
OCCNCc1cc(Br)ccc1OCc1ccc(Cl)cc1 | 9.9% | 14.1% | 1.7% | i | 9.2µM* | -0.9%
c1cc(-c2ccsc2)n2cnnc2c1 | x | x | 1.8% | i | i | 0.1%
O=C(NCc1cccc(Cl)c1)c1cccc2c(-c3cccnc3)coc12 | x | x | -24.6% | i | i | -13.5%
COC(=O)c1cccc(Nc2nc3ccccc3nc2C)c1 | u | 0.6% | u | i | i | -26.2%
CSc1ccc2c(c1)C(N1CCN(C)CC1)Cc1ccccc1S2 (stereo not given) | 26.6µM* | 26.6µM*! | 20.6µM* | i | i | 25.9µM*
CCC(Sc1nnc(-c2ccc(OC)cc2)c(-c2ccc(OC)cc2)n1)C(=O)Nc1cccc(OC)c1 (stereo not given) | x | x | x | i | i | x
O=C1C=C(c2cccs2)C[C@H](c2ccccc2)[C@H]1n1nnc([N+](=O)[O-])n1 | u | u | 2.91µM* | u | u | u
SMILES | MCF10A rerep | SW480 rereplic | HT1080 IDH1KD tx | KB-3-1 cytotox | KB-V1 cytotox | HT1080NT lethal
CCCc1cc(NCCCCO)n2c(nc3ccccc32)c1C#N | 17.4% | 19.5% | -13.0% | i | 23.1µM* | -11.0%
COc1ccc(Nc2nc3cc(-c4ccccc4C)sc3c(=O)n2C)cc1OC | x | x | u | i | i | u
Cc1ccccc1C(=O)c1cccn1CC(=O)NCCN1CCN(c2cccc(C)c2C)CC1 | u | u | 20.6µM* | u | i | 23.1µM*
CCN(CC)Cc1c(O)ccc2c(=O)c(-c3ccc(Cl)cc3)coc12 | u | -12.9% | -0.5% | i | i | -2.0%
CCOC(=O)c1c(C)[nH]c(C=O)c1Cc1cccc(Cl)c1 | 26.9% | 10.3% | u | 18.4µM* | 14.6µM* | u
CN(Cc1nc2ccccc2c(=O)[nH]1)C(=O)COc1ccccc1Cc1ccccc1 | 20.6µM* | 4.3% | u | i | i | -25.4%
COC(=O)N/N=C/c1c(C)c(C(=O)c2ccc(F)cc2)n2ccccc12 | u | -27.9% | u | i | 23.1µM* | -0.6%
CCCCn1c(CNC(=O)C23CC4CC(CC(C4)C2)C3)nnc1SCC(=O)Nc1nnc(C)s1 | -22.7% | 14.4% | 0.6% | i | i | -2.9%
COc1cccc(-c2c(-c3ccccc3OC)ncn2Cc2cccc(-c3ccccc3)c2)c1 | x | x | u | u | 13µM* | u
O=C1/C(=C/c2ccc(Br)cc2)Oc2cc(O)ccc21 | 14.6µM* | u | u | i | u | -20.3%
COc1cc(SC#N)ccc1N=Cc1c(C)[nH]n(-c2ccc(C)c(C)c2)c1=O | u | u | 14.6µM* | u | u | 20.6µM*
Cc1ccc(S(=O)(=O)NC(=O)COc2ccc(Cl)cc2Cl)cc1 | 13.7% | -12.3% | -7.0% | i | i | -1.4%
COc1cc(NC(=O)Cn2nnc(-c3ccc(C(F)(F)F)cc3)n2)c(C(=O)O)cc1OC | x | x | x | i | i | x
CSC1=NC(=O)/C(=C\c2cccc3ccccc23)S1 | 14.6µM* | 3.9% | -3.8% | i | u | 1.1%
CCc1ccc(/C=C/C(=O)C2C(=O)c3ccccc3C2=O)cc1 | u | u | u | i | i | u
Cc1ccc(C2C(C#N)=C(N)Oc3cc(N)ccc32)cc1 (stereo not given) | u | 6.4% | -1.3% | i | i | -9.9%
COc1cc(OC)cc(C(=O)Nc2nc(CC(=O)NCCc3ccccc3)cs2)c1 | 3.8% | -1.9% | 1.4% | i | u | -2.3%

Bioassay records from PubChem BioAssay.
